# Measurements reported in ChEMBL document CHEMBL3988442, “University of Dundee, Small-Polar-MMV Screening Library” (2021).
# Among all 69,000 compounds or so, about 1,000 (1.4%) showed an effect of 50% or more. The list comes from a sample in which strong results are over-represented; it also holds similar structures and randomly drawn compounds.
# Tested on: Leishmania donovani
# Assay: Leishmania intramacrophage assay
# Type: functional, organism-based
# Parameters: scale not given: in the data most compounds retested in dose-response had high values
smiles,measurement,setting,value
O=C(NCCNc1ccc(C(F)(F)F)cn1)c1ccc(Br)cc1F,Percent Effect,"30 µM, 30.03 µM",-32.97%
CN(Cc1cn[nH]c1-c1ccc(F)cc1)C(=O)CCC1CC1,Percent Effect,"30.3 µM, […]",-4.143%
CCn1cc(CN2CCC(C3CCN(C)CC3)CC2)cc1C#N,Percent Effect,"30.3 µM, […]",8.451%
COc1ccc(/C=C/CN2CCCC3(C2)CN(C)C(=O)O3)cc1 (stereo not given),Percent Effect,"30.3 µM, […]",14.77%
COC[C@@]12CC[C@@H](N3CCOCC3)C[C@H]1CCN(c1cc(C)ccn1)C2,Percent Effect,"30.3 µM, […]",28.55%
CCC(O)Cn1nc(-c2ccc(C(=O)O)cc2)cc1-c1cccc(F)c1 (stereo not given),Percent Effect,"30.3 µM, […]",29.44%
CCC(O)Cn1nc(-c2ccc(C(=O)O)cc2)cc1-c1ccc(F)cc1 (stereo not given),Percent Effect,"30.3 µM, […]",61.24%
CC(C)Cn1nc(-c2ccc(C(=O)O)cc2)cc1-c1ccc(F)cc1,Percent Effect,"30.3 µM, […]",41.19%
Fc1cccc(N2CCc3ncnc(C4CC4)c3CC2)c1,Percent Effect,"30.3 µM, […]",15.99%
COCCCN1C(=O)CC[C@H]2CN(Cc3cc4ccccc4o3)CC[C@H]21,Percent Effect,"30.3 µM, […]",10.23%
CCN1CCC(NC(=O)NC2CCOc3ccc(Br)cc32)CC1 (stereo not given),Percent Effect,"30.3 µM, […]",1.839%
CN1CC(c2ccccc2)CC2(CCN(Cc3ncc[nH]3)CC2)C1 (stereo not given),Percent Effect,"30.3 µM, […]",16.63%
CCN1CC(c2ccccc2)CC2(CCN(Cc3ncc[nH]3)CC2)C1 (stereo not given),Percent Effect,"30.3 µM, […]",35.04%
c1ccc(C2CN(C3CC3)CC3(CCN(Cc4ncc[nH]4)CC3)C2)cc1 (stereo not given),Percent Effect,"30.3 µM, […]",51.92%
Cc1ccc(F)c(OC2(C(=O)O)CCN(C(=O)C3CCCC3)CC2)c1,Percent Effect,"30.3 µM, […]",24.64%
CCOC(C)c1nc(CN2CCN(Cc3cccnc3)CC2)cs1 (stereo not given),Percent Effect,"30.3 µM, […]",14.45%
Cc1nc(CN2C[C@@H]3CN(c4ncc(F)cn4)C[C@@H]3C2=O)cs1.O=C(O)C(F)(F)F,Percent Effect,"30.3 µM, […]",0.4282%
CN1CCC(N(CCc2ccccc2)C(=O)c2cc[nH]c2)CC1,Percent Effect,"30.3 µM, […]",69.36%
CN1CCC(N(CCc2ccccc2)C(=O)c2ccoc2)CC1,Percent Effect,"30.3 µM, […]",23.03%
CN1CCC(N(CCc2ccccc2)C(=O)c2ccc(CO)cc2)CC1,Percent Effect,"30.3 µM, […]",30.31%
C[C@H]1C(=O)NC[C@H]2CN(Cc3cccc(F)c3)C[C@H]21.O=C(O)C(F)(F)F,Percent Effect,"30.3 µM, […]",4.969%
Cc1cc(CN(C)C(=O)C2CCCN(C(N)=O)C2)no1 (stereo not given),Percent Effect,"30.3 µM, […]",-0.7168%
Cn1ncc(NCc2cccc(COC(C)(C)C)c2)c(Cl)c1=O,Percent Effect,"30 µM, 30.03 µM",51.11%
COc1ccc(CNc2cnn(C)c(=O)c2Cl)cc1,Percent Effect,30 µM,56.65%
Cn1ncc(NCc2cc(F)cc(F)c2)c(Cl)c1=O,Percent Effect,"30 µM, 30.03 µM",2.406%
Cn1ncc(NCc2cccc(F)c2)c(Cl)c1=O,Percent Effect,30 µM,13.08%
CC(C)OCc1cccc(CNc2cnn(C)c(=O)c2Cl)c1,Percent Effect,30 µM,21.9%
COc1cccc(CNc2cnn(C)c(=O)c2Cl)c1,Percent Effect,"30 µM, 30.03 µM",34.79%
COc1ncccc1CN1CC[C@]2(C[C@@H](OCc3ccccn3)CO2)C1.O=C(O)C(F)(F)F.O=C(O)C(F)(F)F.O=C(O)C(F)(F)F,Percent Effect,"30.3 µM, […]",-3.573%
Nc1nnnn1NCc1cccc(Cl)c1Cl,Percent Effect,"30.3 µM, […]",4.224%
O=C(CCc1ccsc1)N1CCCC(n2cncn2)C1 (stereo not given),Percent Effect,30 µM,18.97%
Cc1nccn1C1CCCN(C(=O)c2cccc(OCC(N)=O)c2)C1 (stereo not given),Percent Effect,30 µM,14.8%
COc1nccnc1N1CCC2(CC1)[C@H](O)C[C@@H]2OCCN(C)C,Percent Effect,"30.3 µM, […]",13.35%
c1csc(CCNc2nc(-c3ccncc3)nc3c2CCNCC3)c1,Percent Effect,"30.3 µM, […]",9.747%
O=C(Nc1cccc(F)c1)NC1CCN(Cc2ccncc2)CC1,Percent Effect,"30.3 µM, […]",20.9%
Cl.NC1CCc2nc(-c3ccncc3)nc(Nc3cccc(F)c3)c2C1 (stereo not given),Percent Effect,"30.3 µM, […]",64.39%
c1cc(-c2nc3c(c(NCCn4ccnn4)n2)CCNCC3)ccn1,Percent Effect,"30.3 µM, […]",24.72%
Cc1sc2c(C3CCNCC3)nc(Nc3cccc(F)c3)n2c1C.Cl,Percent Effect,"30.3 µM, […]",-10.63%
CNC(=O)c1cccc(CN2CCC(N(C)Cc3noc(C)n3)C2)c1 (stereo not given),Percent Effect,"30.3 µM, […]",-22.53%
CNc1cc(C2CCCN(S(=O)(=O)c3cn[nH]c3)C2)ccn1 (stereo not given),Percent Effect,"30.3 µM, […]",9.494%
CCN1CCN(C2CCN(Cc3c(C)noc3C)CC2)C1=O,Percent Effect,"30 µM, 30.03 µM",32.64%
CCCc1noc(CN2CCCC2c2ccsc2)n1 (stereo not given),Percent Effect,"30 µM, 30.03 µM",16.77%
CN(C)c1nc(N)nc(CN2CCCC2c2ccsc2)n1 (stereo not given),Percent Effect,"30.3 µM, […]",83.34%
Cc1nc(CN2CCCC2c2ccsc2)nc2ccccc12 (stereo not given),Percent Effect,"30 µM, 30.03 µM",47.19%
CN(C)c1nc(N)nc(CN2CCCC(c3ccccc3)CC2)n1 (stereo not given),Percent Effect,"30.3 µM, […]",6.795%
Cc1cccc(C2CCCN2Cc2nc(N)nc(N(C)C)n2)c1C (stereo not given),Percent Effect,"30.3 µM, […]",37.96%
CN(C)c1nc(N)nc(CN2CCCC2c2cccs2)n1 (stereo not given),Percent Effect,"30.3 µM, […]",87.57%
OC1(CNCCc2csc(-c3cccnc3)n2)CCNC1 (stereo not given),Percent Effect,"30.3 µM, […]",17.55%
CN1CCn2c(-c3cccc(F)c3)cnc2C12CCN(CC1CC1)CC2.O=C(O)C(F)(F)F.O=C(O)C(F)(F)F.O=C(O)C(F)(F)F,Percent Effect,"30.3 µM, […]",7.679%
CCc1cc(=O)[nH]c(-c2ccc(NCCc3ccc(O)cc3)nc2)n1,Percent Effect,"30.3 µM, […]",10.3%
